Some test systems named below: SK-MEL-2 melanoma; EKVX NSCLC; SN12C renal; UO-31 renal; TK-10 renal; ACHN renal; CAKI-1 renal; A498 renal; CCRF-CEM leukemia; MOLT-4 leukemia; RPMI-8226 leukemia; OVCAR-8 ovarian; OVCAR-5 ovarian; OVCAR-4 ovarian; SK-OV-3 ovarian; IGROV1 ovarian; OVCAR-3 ovarian; HS 578T breast; NCI/ADR-RES ovarian.
Holding throughout (assay): NCI-60 one-dose screen, 48 h (100 = growth as untreated, 0 = no growth, -100 = all killed)
Settings in all cases: 10 µM unless noted

Molecules are shown by their SMILES. The panel holds about 83,000 compounds, 20% with a hit somewhere; the sample as a whole holds those more often.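 Note: values are percent growth. 100 is the growth of untreated cells, values between 100 and 0 indicate rising inhibition; between -100 and 0 indicates cell death.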 Values without a mark were called inactive. Active and inactive are the calls of the source. The calls were made as follows: active = growth percent below 10; inactive = the rest.

For the molecule `CN(C)CCC=C1c2ccccc2C(C)(C)c2ccccc21`, the growth is 74.4% with SK-MEL-2 melanoma; 110% in the experiment with EKVX NSCLC; 71.2% in the experiment with SN12C renal; 58.1% with UO-31 renal; 98.3% in the experiment with TK-10 renal; 90.5% with ACHN renal. The growth in the experiment with CAKI-1 renal is 91.2%; in the experiment on A498 renal, 91%; in the experiment on CCRF-CEM leukemia it was 49.6%; in the experiment with MOLT-4 leukemia it was 72.9%; with RPMI-8226 leukemia, 0.547% (active); in the experiment with OVCAR-8 ovarian, 88.9%. Further, the growth with OVCAR-5 ovarian is 59.4%; with OVCAR-4 ovarian it was 76.5%; in the experiment with SK-OV-3 ovarian, 99.7%; in the experiment on IGROV1 ovarian, 61.3%; with OVCAR-3 ovarian, 80.1%; with HS 578T breast, 50.8%. Further, the growth in the experiment on NCI/ADR-RES ovarian was 77.6%.
For the molecule `O=C(/C=C/c1c(Cl)nc2sccn12)c1ccc(F)c(F)c1`, the growth in the experiment with SK-MEL-2 melanoma was 74.7%; in the experiment on EKVX NSCLC it was 74%; with SN12C renal it was 76.5%; in the experiment on UO-31 renal it was 64%; with TK-10 renal it was 91.6%; in the experiment with ACHN renal, 81.1%. In addition, the growth in the experiment with CAKI-1 renal was 81.2%; in the experiment on A498 renal, 73.6%; with CCRF-CEM leukemia, 71.7%; with MOLT-4 leukemia, 66.7%; in the experiment on RPMI-8226 leukemia it was 55.6%; in the experiment on OVCAR-8 ovarian, 92.7%. Moreover, the growth with OVCAR-5 ovarian was 76.2%; with OVCAR-4 ovarian it was 79.4%; in the experiment with SK-OV-3 ovarian, 71.3%; in the experiment with IGROV1 ovarian it was 87.5%; in the experiment on OVCAR-3 ovarian, 81.7%; in the experiment with HS 578T breast it was 73.3%. Moreover, in the experiment with NCI/ADR-RES ovarian, the growth is 85.6%.
As to `COc1ccc(S(=O)(=O)NCCNc2nccc(-c3c(-c4cccc(F)c4)nc4sccn34)n2)cc1`, the growth is 58.1% with SK-MEL-2 melanoma; 39.7% in the experiment on EKVX NSCLC; 30.7% in the experiment with SN12C renal; 20.3% in the experiment with UO-31 renal; 55.8% in the experiment on TK-10 renal; 15.8% with ACHN renal. For the same molecule, the growth was 28.2% in the experiment on CAKI-1 renal; 43.1% with A498 renal; 32.3% in the experiment with CCRF-CEM leukemia; 33.9% with MOLT-4 leukemia; 27.8% with RPMI-8226 leukemia; 36.6% in the experiment with OVCAR-8 ovarian. For the same molecule, the growth in the experiment with OVCAR-5 ovarian was 62.9%; in the experiment on OVCAR-4 ovarian it was 38.9%; in the experiment with SK-OV-3 ovarian, 54.3%; in the experiment with IGROV1 ovarian, 14.8%; in the experiment on OVCAR-3 ovarian, 49.1%; in the experiment on HS 578T breast it was 31.4%. Besides, the growth in the experiment with NCI/ADR-RES ovarian was 30.3%.
As for `Cc1nc2ccccc2n1CC1NC(=O)NC1=O` (stereo unspecified), the growth is 104% with SK-MEL-2 melanoma; 97.9% in the experiment with EKVX NSCLC; 97.7% with SN12C renal; 94.7% in the experiment with UO-31 renal; 102% in the experiment on TK-10 renal; 102% in the experiment with ACHN renal. The growth is 96% in the experiment with CAKI-1 renal; 88.8% with A498 renal; 107% in the experiment with CCRF-CEM leukemia; 96% in the experiment with MOLT-4 leukemia; 106% in the experiment with RPMI-8226 leukemia; 96.4% in the experiment with OVCAR-8 ovarian. For the same molecule, the growth in the experiment with OVCAR-5 ovarian was 99.3%; with OVCAR-4 ovarian, 102%; with SK-OV-3 ovarian it was 95.9%; in the experiment with IGROV1 ovarian it was 104%; in the experiment on OVCAR-3 ovarian, 105%; in the experiment with HS 578T breast it was 102%. The growth in the experiment with NCI/ADR-RES ovarian was 107%.
For `Cc1ccc(/C=C/c2c(C(=O)/C=C/c3ccc(Cl)cc3)c(C)nc3ccccc23)cc1`, the growth in the experiment with SK-MEL-2 melanoma is 8.94% (active); in the experiment on EKVX NSCLC it was 17.6%; in the experiment with SN12C renal, -49.2% (active); in the experiment on UO-31 renal, -74.7% (active); in the experiment with TK-10 renal, 26.5%; in the experiment with ACHN renal, -64.6% (active). The growth is -4.17% (active) in the experiment on CAKI-1 renal; -16.1% (active) in the experiment on A498 renal; 4.53% (active) with CCRF-CEM leukemia; 0.928% (active) in the experiment with MOLT-4 leukemia; -31.7% (active) with RPMI-8226 leukemia; 13% with OVCAR-8 ovarian. In addition, the growth was -33.4% (active) in the experiment on OVCAR-5 ovarian; 6.64% (active) with OVCAR-4 ovarian; 55.1% in the experiment on SK-OV-3 ovarian; 1.39% (active) in the experiment on IGROV1 ovarian; -46.2% (active) with OVCAR-3 ovarian; -5.28% (active) with HS 578T breast. Besides, the growth with NCI/ADR-RES ovarian is -21.6% (active).
With `COc1ccc(C2c3ccc4ccccc4c3Oc3nc(C)[nH]c(=O)c32)cc1` (stereo unspecified), the growth in the experiment with SK-MEL-2 melanoma was 112%; in the experiment with EKVX NSCLC, 103%; in the experiment on SN12C renal, 99.4%; in the experiment on UO-31 renal it was -97.5% (active); with TK-10 renal, 116%; in the experiment with ACHN renal, 92.3%. Moreover, the growth with CAKI-1 renal was 73.9%; in the experiment on A498 renal, 92.5%; in the experiment with CCRF-CEM leukemia it was 106%; in the experiment with MOLT-4 leukemia it was 115%; in the experiment on RPMI-8226 leukemia, 102%; in the experiment with OVCAR-8 ovarian it was 101%. The growth is 114% in the experiment on OVCAR-5 ovarian; 113% in the experiment on OVCAR-4 ovarian; 100% in the experiment on SK-OV-3 ovarian; 95.8% in the experiment with IGROV1 ovarian; 108% in the experiment on OVCAR-3 ovarian; 96.3% in the experiment on HS 578T breast. In addition, the growth with NCI/ADR-RES ovarian is 93.9%.
`COc1cc(/C=N/n2c(CN3CCOCC3)nc3ccccc3c2=O)cc(OC)c1OC`: the growth with SK-MEL-2 melanoma was 113%; in the experiment with EKVX NSCLC, 107%; in the experiment with SN12C renal it was 101%; with UO-31 renal, 87.7%; in the experiment with TK-10 renal, 103%; in the experiment on ACHN renal, 103%. Besides, the growth is 100% in the experiment on CAKI-1 renal; 81.8% in the experiment with A498 renal; 104% in the experiment with CCRF-CEM leukemia; 103% with MOLT-4 leukemia; 107% in the experiment with RPMI-8226 leukemia; 96.1% in the experiment on OVCAR-8 ovarian. For the same molecule, the growth in the experiment with OVCAR-5 ovarian was 97.4%; in the experiment on OVCAR-4 ovarian it was 104%; in the experiment on SK-OV-3 ovarian it was 103%; with IGROV1 ovarian, 98.3%; with OVCAR-3 ovarian, 106%; with HS 578T breast, 105%. Moreover, in the experiment on NCI/ADR-RES ovarian, the growth is 101%.
In the case of `COc1cc(C2CC(=O)Nc3c2c(C)nn3-c2nc3ccccc3[nH]2)cc2c1OCC(=O)N2` (stereo unspecified), the growth with SK-MEL-2 melanoma was 68.1%; with EKVX NSCLC it was 79.3%; in the experiment with SN12C renal, 76.3%; in the experiment with UO-31 renal, 51.9%; in the experiment with TK-10 renal, 87.3%; in the experiment with ACHN renal it was 70.4%. In addition, the growth in the experiment on CAKI-1 renal was 95.1%; in the experiment on A498 renal, 21.4%; in the experiment with CCRF-CEM leukemia, 12.7%; in the experiment on MOLT-4 leukemia it was -20.1% (active); in the experiment with RPMI-8226 leukemia, 74.1%; with OVCAR-8 ovarian, 34.9%. Besides, the growth in the experiment with OVCAR-5 ovarian is 101%; with OVCAR-4 ovarian it was 73.2%; in the experiment on SK-OV-3 ovarian, 28.6%; with IGROV1 ovarian it was 60.4%; in the experiment with OVCAR-3 ovarian it was 13.6%; with HS 578T breast it was 26.7%. Moreover, the growth with NCI/ADR-RES ovarian is 93.2%.
As to `O=C(/C=C/c1c(Cl)nc2sccn12)c1nccs1`, the growth in the experiment with SK-MEL-2 melanoma was 80.3%; with EKVX NSCLC, 97.5%; in the experiment on SN12C renal it was 89%; in the experiment with UO-31 renal it was 81.8%; in the experiment with TK-10 renal, 118%; in the experiment with ACHN renal it was 89.1%. Moreover, the growth with CAKI-1 renal is 78.8%; in the experiment on A498 renal it was 72.2%; in the experiment with CCRF-CEM leukemia it was 93.4%; in the experiment with MOLT-4 leukemia, 89.3%; with RPMI-8226 leukemia, 83.7%; in the experiment on OVCAR-8 ovarian, 93.9%. Besides, the growth in the experiment with OVCAR-5 ovarian is 73.2%; in the experiment with OVCAR-4 ovarian, 109%; in the experiment on SK-OV-3 ovarian it was 89.8%; in the experiment on IGROV1 ovarian, 101%; in the experiment with OVCAR-3 ovarian it was 90.9%; in the experiment with HS 578T breast, 65.5%. Besides, the growth in the experiment on NCI/ADR-RES ovarian was 99.3%.

Values taken from PubChem BioAssay (NCI).
